# The campaign covered roughly 16,000 compounds. About 5,800 (36%) were called active. Not shown: some 23% with an inconclusive outcome. Calls come from the whole dose curve; as a rule, active = well fitted curve in the direction sought with a large enough effect; inconclusive = small, poorly fitted or top-dose-only effect, or effect the other way; inactive = no such curve, though single readings can be large or run the other way. This is one part of the list.
# Molecular target: Cytochrome P450 2C19 (Homo sapiens) (UniProt P33261)
# Sequence (P33261 whole entry, looked up): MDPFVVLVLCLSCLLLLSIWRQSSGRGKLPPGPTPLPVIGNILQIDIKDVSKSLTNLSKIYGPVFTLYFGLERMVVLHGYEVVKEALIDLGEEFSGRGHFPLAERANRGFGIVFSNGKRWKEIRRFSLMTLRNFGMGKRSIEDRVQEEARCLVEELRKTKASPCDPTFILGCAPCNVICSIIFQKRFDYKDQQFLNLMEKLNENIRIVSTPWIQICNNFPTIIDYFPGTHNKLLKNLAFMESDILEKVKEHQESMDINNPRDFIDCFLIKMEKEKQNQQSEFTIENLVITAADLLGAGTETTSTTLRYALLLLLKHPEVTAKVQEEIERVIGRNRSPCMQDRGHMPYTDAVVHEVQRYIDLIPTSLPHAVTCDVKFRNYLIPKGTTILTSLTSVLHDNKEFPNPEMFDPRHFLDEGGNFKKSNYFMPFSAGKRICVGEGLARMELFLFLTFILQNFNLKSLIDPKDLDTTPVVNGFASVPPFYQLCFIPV
# Test: Cytochrome panel assay with activity outcomes
# Conditions: recombinant CYP, pro-luciferin dealkylation, luminescence, p450-cyp2c19; series mostly up to 57.1 µM; activity, negative = inhibition: at the top concentration
# % is set by controls: 0 for no effect and ±100 for the full control effect.
SMILES,"activity, negative = inhibition",AC50
COc1cccc(-c2cc(C(F)(F)F)nc(N3CCOCC3)n2)c1,–,25.1 µM (active)
COc1ccc(NC(=O)N2CCCC3(CCN(C(=O)c4cccn4C)CC3)C2)cc1,-8.93% (inactive),–
COc1ccc2[nH]cc(CCNc3ncnc4ccc(-c5cccc(C#N)c5)cc34)c2c1,–,7.94 µM (active)
CCN(CC)CCOC(=O)C(c1ccccc1)c1ccccc1,-12.6% [at 25.6 µM] (inactive),–
COc1cccc(-c2nnc3n2N=C(C(C)(C)C)CS3)c1,–,2.82 µM (active)
O=C(Nc1ccc2c(c1)OCCO2)c1cc2sccc2n1Cc1ccccc1,–,3.16 µM (active)
Nc1nc(-c2cc(-c3cccc4ccccc34)nc(N)n2)cc(-c2cccc3ccccc23)n1,11.9% [at 11.4 µM] (inactive),–
CCN(CC)C[C@@H](O)CN1CCCCc2nc(C)c(C)cc21,32.1% [at 11.4 µM] (inactive),–
Clc1ccc(CC[C@H](Cn2ccnc2)Sc2c(Cl)cccc2Cl)cc1,–,0.00251 µM (active)
c1ccc2nc(C3=NCCN3)cnc2c1,21.6% (inactive),–
CC(=O)Nc1ccc(NC2=Nc3ccccc3N3C2=Nc2c(c(C)nn2-c2ccccc2)C3c2ccccc2)cc1 (centres undefined),–,2 µM (active)
COc1ccccc1C(=O)N1CCN(c2ccccn2)CC1,–,7.08 µM (active)
O=c1cc(-c2ccc(O)cc2)oc2cc(O)cc(O)c12,–,7.94 µM (active)
O=c1cc(CF)[nH]c(=S)[nH]1,16.1% [at 11.4 µM] (inactive),–
Nc1c2c(=O)oc(-c3ccccc3)cc2nn1-c1ccccc1,–,14.1 µM (active)
NS(=O)(=O)c1ccc(N=Nc2ccc(O)c(C(=O)O)c2)cc1,5.09% [at 11.4 µM] (inactive),–
Cc1ccc(C)c(C(=O)CN2C(=O)c3ccccc3S2(=O)=O)c1,-41.5% (inactive),–
COc1ccc(/C=N/n2cnc3c([nH]c4ccc(Br)cc43)c2=O)cc1CN1CCOCC1,–,3.55 µM (active)
CCn1c(C)c(/C=N/Nc2nc3ccccc3s2)c2ccccc21,–,3.16 µM (active)
CO[C@@H]1COC(=O)[C@H](COCc2ccccc2)NC(=O)C/C=C\[C@@H](C)[C@H](OC)COC(=O)[C@@H](C)NC(=O)C/C=C\[C@H]1C,5.67% [at 11.4 µM] (inactive),–
O=C1SC(c2ccccc2)=C/C1=C\N1CCCCC1,–,2 µM (active)
CCOC(=O)c1ccc(OC(=O)CCCCCN=C(N)N)cc1,–,inactive
c1nc(NC2CCNCC2)c2cc(-c3ccc4c(c3)OCO4)ccc2n1,-26.1% (inactive),–

SMILES,"activity, negative = inhibition",AC50
COCCNC(=O)Cn1cnc2ccc(S(=O)(=O)N3CCC(C)CC3)cc2c1=O,-16.1% (inactive),–
C[C@H](CO)NC(=O)[C@H](C)[C@H]1C[C@]1(C)[C@H](NC(=O)OCc1ccccc1)c1ccccc1,–,0.631 µM (active)
COCCn1nc2cc(C(=O)NCC34CC5CC(CC(C5)C3)C4)ccc2c1OC,-28.7% (inactive),–
CC1CCN(C(=O)C2CCN(S(=O)(=O)c3cccc4nonc34)CC2)CC1,–,11.2 µM (active)
CCCCCCCCCCCCCCCCCC(=O)NC[C@@H](COP(=O)([O-])OCC[N+](C)(C)C)OCC,–,25.1 µM (active)
O=C(c1ccc([N+](=O)[O-])cc1)[C@@H](Br)[C@@H](Br)c1ccnc2ccccc12,–,1.26 µM (active)
COc1ccc(-n2c(=O)c(C)nc3cncnc32)cc1,-59.3% (inactive),–
CC1(C)S[C@@H]2[C@H](C(=O)O)N=C(Cc3ccccc3)N2[C@H]1C(=O)O,28.2% [at 11.4 µM] (inactive),–
C[N+](C)(CCCOc1ccccc1)c1ccccc1,-7.56% [at 25.6 µM] (inactive),–
Cc1ccccc1-c1cncnc1NC1CCNCC1,2.18% (inactive),–
COc1cccc(-c2cncnc2NCc2cccc(C)c2)c1,–,0.794 µM (active)
CC(=O)N1CCN(c2ccccc2NC(=O)COc2ccc(Br)cc2)CC1,–,14.1 µM (active)
CCOC(=O)c1cnc(-n2nc(C)cc2C)nc1NCCO,-10.6% (inactive),–
O=S(=O)(O)CCCc1cccc2ccccc12,21.3% [at 11.4 µM] (inactive),–
CC(=O)[C@@]1(O)Cc2c(O)c3c(c(O)c2[C@H](O[C@H]2C[C@H](N)[C@H](O)[C@H](C)O2)C1)C(=O)c1ccccc1C3=O,–,inactive
CCOC(=O)N1CCC(NC(=O)CSCc2cnn(-c3ccccc3)c2-n2cccc2)CC1,–,5.01 µM (active)
CC[C@H](C)C(=O)O[C@H]1CCC=C2C=C[C@H](C)[C@H](CC[C@@H]3C[C@H](O)CC(=O)O3)[C@H]21,4.99% (inactive),–
O=C(Nc1ccccc1)N1CCCC2(CCN(C(=O)c3ccco3)CC2)C1,-38.7% (inactive),–
COc1cccc(C(=O)/C=C/c2ccc(SC)cc2)c1,–,0.631 µM (active)
Cc1cc(C)c(C#N)c(OCC(=O)c2ccc(Br)cc2)n1,–,3.16 µM (active)
O=C(N/N=C/c1ccc([N+](=O)[O-])o1)c1cc(-c2ccncc2)nc2ccccc12,–,2.82 µM (active)
O=c1c2ccc(Cl)cc2nc(-c2cccc(C(F)(F)F)c2)n1O,–,14.1 µM (active)
O=C(NCCCCc1ccccc1)C1CC(c2ccccc2[N+](=O)[O-])=NO1 (centres undefined),–,7.08 µM (active)

SMILES,"activity, negative = inhibition",AC50
OC(COCc1ccccc1)Cn1cnc2ccccc21 (centres undefined),–,14.1 µM (active)
Cc1cc(C)cc(-n2nnnc2-c2cn(C)nc2C(F)(F)F)c1,–,2.51 µM (active)
CCCc1cc2c(cc1NC(=O)c1ccccc1Cl)OCO2,–,0.398 µM (active)
CCOc1ccccc1C1C(C#N)=C(N)Oc2n[nH]c(CC)c21 (centres undefined),–,6.31 µM (active)
CCN(CC)CC[n+]1ccc2c(C)c3[nH]c4ccccc4c3c(C)c2c1,2.93% [at 11.4 µM] (inactive),–
CC(C)C(=O)Cc1ccc2ccccc2n1,6.88% [at 11.4 µM] (inactive),–
COc1cccc(=O)c2c(C)n(-c3cc(C)cc(C)c3)c(C)c12,–,1 µM (active)
CC(C)=CCC/C(C)=C/CO/N=C1/C[C@@H](O)[C@@H](O)[C@@H]2[C@@H]3C(=O)N(C[C@@H]4CCCO4)C(=O)[C@H]3CC[C@@H]12,29.8% [at 11.4 µM] (inactive),–
CC(=O)Nc1ccc(C2=NN(CC#N)C(=O)SC2)cc1,-35.8% (inactive),–
COc1ccc(N2C(N)=NC(N)=NC2(C)C)cc1,-8.58% (inactive),–
CC(C)(C)NC(=O)Cn1cnc([N+](=O)[O-])n1,-15.5% (inactive),–
COC(=O)C1=C(C)OC(N)=C(C#N)C1C1CCCCC1 (centres undefined),–,0.562 µM (active)
O=C(Nc1ccc2c(c1)OCCO2)C1CCN(C(=O)c2ccccc2)CC1,–,22.4 µM (active)
COc1ccccc1NC(=O)Cn1cncc1-c1ccc([N+](=O)[O-])cc1,-18.7% (inactive),–
COCC(=O)N1CCC2(CC1)CN(C(=O)Nc1cccc(F)c1)C2,-7.41% (inactive),–
N#Cc1ccccc1-c1ccc2ncnc(N3CCNCC3)c2c1,-23.5% (inactive),–
COc1cccc(Cn2c(=O)c(-c3cn(C)c4ccccc34)nc3cncnc32)c1,-42.6% (inactive),–
COc1ccc(-n2c(=S)[nH]c3cc(C(=O)NCCCN4CCCC4=O)ccc3c2=O)cc1,–,39.8 µM (active)
Cn1c(=O)c2[nH]c(COCc3nc4c([nH]3)c(=O)n(C)c(=O)n4C)nc2n(C)c1=O,25.6% [at 11.4 µM] (inactive),–
COc1cccc(-c2cncnc2NCc2ccccc2)c1,–,1.58 µM (active)
O=c1c(-c2cccs2)nc2cncnc2n1Cc1ccc(F)cc1,–,7.94 µM (active)
O=C(O)C[C@H](S)C(=O)O,13.1% [at 11.4 µM] (inactive),–
O=C(COc1cccc2ccccc12)N1c2ccccc2CCc2ccccc21,–,0.447 µM (active)

SMILES,"activity, negative = inhibition",AC50
COC(=O)C1=C(C)N=C2SC(C)C(=O)N2C1/C=C/c1ccccc1 (centres undefined),–,5.01 µM (active)
CN(C)c1nc(-c2cccnc2)nc2ccccc12,-40.7% (inactive),–
O=C(OCn1ncc(Cl)c(Cl)c1=O)c1cccc(C(F)(F)F)c1,–,2.24 µM (active)
Clc1cc2c(c(CSC3=NCN(CC4CC4)CN3)c1)OCOC2,10.2% [at 11.4 µM] (inactive),–
COc1ccc(Oc2ncc3nc(C)c(=O)n(C)c3n2)cc1,-36% (inactive),–
CCOC(=O)c1c(C)oc2c1cc(O)c1ccccc12,–,3.55 µM (active)
Cc1nc(S(=O)(=O)NC2CCCCC2)c(C#N)c(C)c1Cl,–,2.82 µM (active)
Cc1cc(-c2cc(C)c(O)c(C(C)(C)C)c2)cc(C(C)(C)C)c1O,–,1 µM (active)
CCCSc1nc(C)cc(C)c1C(N)=O,–,inactive
COc1ccc(C(C(=O)NC2CCCCC2)N(C(=O)c2sc(C)nc2C)c2ccc(OC)cc2)cc1 (centres undefined),–,14.1 µM (active)
NNS(=O)(=O)c1cc(C(=O)O)cc(C(=O)O)c1,-25.2% [at 11.4 µM] (inactive),–
O=C(N/N=C1/C[C@@H](O)[C@@H](O)[C@@H]2[C@@H]3C(=O)N(Cc4ccccc4)C(=O)[C@H]3CC[C@@H]12)OCc1ccccc1,9.42% [at 11.4 µM] (inactive),–
O=C(O)[C@H]1CCCN(CCC=C(c2ccccc2)c2ccccc2)C1,37% (inactive),–
CCNC(=O)NC(=O)CSc1nc2ccccc2n1CC(C)C,–,5.62 µM (active)
NC(=O)CNCCC(c1ccccc1)c1ccccc1,8.34% (inactive),–
CCN1C(=O)/C(=C2\SC(N3CCCCC3)=NC2=O)c2ccccc21,–,14.1 µM (active)
CN(Cc1cccc2ccccc12)Cc1cccc2ccccc12,–,1.58 µM (active)
Cc1noc(C)c1C(=O)N1CCC[C@@]2(CCN(C(=O)Nc3ccccc3)C2)C1,-2.9% (inactive),–
Nc1ccc(S(=O)(=O)Nc2nccs2)cc1,7.08% [at 25.6 µM] (inactive),–
COc1ccc([C@H](O)c2ccccn2)cc1,-15.9% [at 11.4 µM] (inactive),–

# — PubChem BioAssay AID1851 (National Center for Advancing Translational Sciences (NCATS), 2009)
